Measurements as given in the OligoGym collection.

What follows are sequences tested against AKT3 (assay: pooled miR-30 sensor sort-seq; sequence = guide strand). Details: shRNA.
Note: reference of the scale not given here.

| Sequence | sensor-assay potency score (higher = more potent) |
| --- | --- |
| TAGTCCACTGGAGACATCTGAT | -0.68 |
| TATTGTAATAGTCTGAGCTGTA | 0.29 |
| TTATTGTAATAGTCTGAGCTGT | -0.326 |
| TATAACAGTAGTCCACTGGAGA | -0.667 |
| TTATCTTCTAACACCTCTGGTG | -0.243 |
| TTTATCATATACATCTTGCCAG | 0.12 |
| TTGTAGAAAGGTAACCTCCCAC | -0.166 |
| TATCTTCTAACACCTCTGGTGC | -0.701 |
| TTTAAAAGGAGGTACAAGCTTT | -0.528 |
| TTGTCTTTCTTTTATGATGGGT | -0.0312 |
| TAGTCTGAGCTGTAAATTCTTC | -1.06 |
| TTATCATATACATCTTGCCAGT | -1.09 |

Each sequence was assayed against ALAD in the same assay as above. Details: shRNA.

| Sequence | sensor-assay potency score (higher = more potent) |
| --- | --- |
| TGATAGGCTGTATGTCATCAGG | -1.65 |
| TTTGGTTTTCACTTGTCTGAGG | -0.0275 |
| TCCTTGGGAACTCTGCTGGGGA | -1.34 |
| TTGACTTAGCTGCATCCCGGAA | -1.25 |
| TAGGCTGTATGTCATCAGGAAC | -1.11 |
| ATGTCATCAGGAACATCCGTGA | -0.798 |
